Assay outcomes (PubChem BioAssay)
PK Bst = modulators of Bacillus stearothermophilus pyruvate kinase; purified pyruvate kinase, luminescence ATP production; ribose 5-phosphate activator present at AC10; Potency, µM; hit rate 1.2% among 51,000; in the data active = potency below about 11 µM; inconclusive = mostly about 12 µM to 25 µM;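 the screen sought inhibitors and activators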;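 note: scaled between full activation by ribose 5 phosphate and full inhibition by luteolin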
GBA activity = human lysosomal glucosylceramidase modulation | P04062 | purified enzyme, resorufin glucoside fluorescence (screen aimed at inhibitors), 20 min | Potency, µM | hit rate 1.1% among 48,000 | AID 360; in the data active = potency below about 15 µM; inconclusive = mostly about 16 µM to 33 µM;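 note: the screen sought inhibitors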
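Normal human glucocerebrosidase (0.2 nM final) was assayed with resorufin β-D-glucopyranoside (30 uM final) in 50mM citric acid/KH2PO4, 10mM sodium taurocholate, 0.01% tween-20, pH 5.9. Compounds were titrated; fluorescence (Ex 548, Em 600) read after 20 min at RT.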
Luciferase inh = firefly luciferase inhibition; hit rate 2.2% among 72,000; purified firefly luciferase, luminescence, 8 min; P08659; Potency, µM (doses to about 57.1 µM), inactives show top-dose activity change, negative = inhibition, actives largely listed as inhibitors; active = well fitted inhibition curve with a large enough effect; inconclusive = small, poorly fitted or top-dose-only effect; note: % is set by controls: 0 for no effect and ±100 for the full control effect; nearly all actives have a fitted effect of over 40% in size
Target sequence (P08659 whole entry, looked up): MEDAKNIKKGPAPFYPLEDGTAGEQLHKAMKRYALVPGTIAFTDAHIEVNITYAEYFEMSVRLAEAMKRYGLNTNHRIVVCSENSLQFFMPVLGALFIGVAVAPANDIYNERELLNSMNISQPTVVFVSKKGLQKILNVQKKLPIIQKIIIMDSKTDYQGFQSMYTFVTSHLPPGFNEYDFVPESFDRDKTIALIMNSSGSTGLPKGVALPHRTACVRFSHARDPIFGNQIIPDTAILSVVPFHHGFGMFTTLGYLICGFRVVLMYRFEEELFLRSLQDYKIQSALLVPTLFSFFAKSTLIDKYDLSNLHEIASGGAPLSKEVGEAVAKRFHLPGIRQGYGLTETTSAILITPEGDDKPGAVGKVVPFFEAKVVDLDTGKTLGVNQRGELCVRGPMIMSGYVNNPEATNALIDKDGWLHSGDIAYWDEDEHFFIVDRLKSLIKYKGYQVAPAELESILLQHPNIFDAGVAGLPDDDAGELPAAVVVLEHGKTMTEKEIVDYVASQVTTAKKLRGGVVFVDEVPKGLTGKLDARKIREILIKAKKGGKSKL
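Luminescence read-out after 8 min at room temperature; enzyme reaction used luciferin plus 10 uM ATP (linear range) in imidazole buffer pH 7.2 with KCl, MgCl2, Tween 20 and BSA. Each sample was run as a titration.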
* hit, by the source's call; i = inactive; ? = inconclusive; . = no result given; ! = a repeat was not active; [ ] = remark or other dose. The list is not random: actives were taken first. Their share in the collection is about 3.2%. Potency is the fitted concentration of half-maximal effect.

SMILES	PK Bst	GBA activity	Luciferase inh
CCOc1ccc(-c2noc(CCC(=O)NC)n2)cc1OCC	>57	>76.9	-0.6%
CCCn1c(=S)[nH]c2cc(C(=O)NCC3CCCO3)ccc2c1=O (stereo not given)	.	.	2.3%
Cc1ccc(-c2cc(-c3nnc(SCC(=O)N(C)CCC#N)n3N)c3ccccc3n2)cc1	i	>76.9	12.6µM*
Cc1c(C(=O)OC2CCC(C)CC2)[nH]c2c1C(=O)CCC2 (stereo not given)	.	.	15.8µM*
Cc1nc2cnc(N3CCOCC3)nc2n(C2CC2)c1=O	.	.	-1.0%[11.4 µM]
COc1ccc(-c2ccc(-c3noc(-c4ccccc4)n3)c(OC)n2)cc1	>11.4	4.95*	-4.2%
COCCn1c(=O)c(-c2ccccc2)nc2cnc(Oc3ccc(OC)cc3)nc21	.	.	1.4%[11.4 µM]
O=C(c1cnccn1)N1CCC2(CC1)CCN(c1ccccn1)CC2	.	.	0.5%[11.4 µM]
CN1CCN(c2ncc3nc(-c4cn(C)c5ccccc45)c(=O)n(Cc4cccs4)c3n2)CC1	.	.	0.3%[11.4 µM]
O=C(CCCn1c(=O)[nH]c2ccccc2c1=O)N1CCN(c2ccccn2)CC1	.	.	2.9%
Cc1cc(C)cc(NC(=O)CSc2nnc(-c3ccccc3)n2N)c1	>57	>76.9	4.0%
CCOc1ccc(OCC(=O)N2CCOCC2)cc1	>57	>76.9	-0.8%
Cc1ccn2c(-c3csc(NCc4ccco4)n3)c(C)nc2c1	.	.	-2.5%
O=C(O)CCCCCC[C@@H]1C(=O)NC(=O)N1CC[C@@H](O)C1CCCCC1	.	.	-2.6%
Cc1ccc(C(=O)OCC(=O)c2ccc(Cl)s2)s1	i	>76.9	15.8µM*
Nc1cccc2cc(S(=O)(=O)Nc3ccc(C(=O)O)cc3)ccc12	.	.	3.6%[11.4 µM]
COc1cccc(C(=O)Nc2ccc3nc(N4CCN(c5ncccn5)CC4)cc(C)c3c2)c1OC	>57	8.68*	-1.2%
CCOC(=O)c1ccc(Nc2cc(C)nc(N3CCOCC3)n2)cc1	1.52*	8.47*	0.0%
FC(F)Sc1ccc(Nc2ncnc3nc[nH]c23)cc1	i	5.34*	-11.1%
COc1ccc(N(CC(=O)NC2CCCC2)C(=O)Cn2nnc(-c3ccc(C)cc3)n2)cc1	>57	?	0.3%
O=C(NC1=NCCS1)c1ccncc1	>57	>76.9	0.6%
O=C(/C=C\c1ccc(O)cc1)c1ccc(O)cc1O	.	.	25.1µM*
FC(F)(F)c1ccccc1-c1cc(NCCN2CCOCC2)ncn1	.	.	0.2%[2.29 µM]
Cc1ccc(-c2[nH]n3c(=O)c4c(nc3c2C)CCCC4)cc1	i	8.05*	2.4%
COc1ccc(Oc2ncc3nc(-c4ccccc4)c(=O)n(C4CC4)c3n2)cc1	.	.	1.2%[11.4 µM]
SMILES	PK Bst	GBA activity	Luciferase inh
Cn1cccc1C(=O)N1CCC2(CC1)CN(Cc1cc(C(F)(F)F)cc(C(F)(F)F)c1)C2	.	.	1.5%[11.4 µM]
CCCCCC(=O)Nc1ccc(N2CCN(CC)CC2)c(Cl)c1	>57	0.696*	-2.6%
CCOc1cccc2cc(C(=O)Nc3nccs3)c(=O)oc12	>57	>76.9	-1.0%
COc1ccccc1Nc1nc(-c2cccs2)cs1	.	.	12.6µM*
COC(=O)c1ccc(NC(=O)Nc2ccc(F)cc2)cc1	i	>76.9	20µM*
CNC(=O)CCc1nc(-c2ccc(C(C)(C)C)cc2)no1	?	>76.9	12.6µM*
CN(C(=O)c1ccc2c(c1)OCO2)C1(C(=O)NC2CCCC2)CCCCC1	?	>76.9	-1.2%
COCCn1c(=O)c(-c2ccc(OC)cc2)nc2cnc(Oc3ccccc3)nc21	.	.	0.9%[11.4 µM]
COc1ccc(C2=C(N)c3ccccc3C2=O)cc1	.	.	12.6µM*
O=S(=O)(c1ccccc1)N1CCC[C@@]2(CCN(c3ccccc3)C2)C1	.	.	0.2%[11.4 µM]
Cc1cc(C)c2c(CN3CCN(CCO)CC3)cc(=O)oc2c1	>57	5.45*	-3.3%
Cc1ccc(C2NC(=O)NC3=C2CCc2ccccc23)cc1 (stereo not given)	?	>76.9	12.6µM*
CCC(=O)Nc1ccc2oc(-c3cccc(C)c3)nc2c1	2.08*	.	2.51µM*
c1ccc(-c2cc(-c3nc(-c4cccnc4)no3)c3ccccc3n2)cc1	.	.	3.2%
O=C1N=C(N2CCOCC2)S/C1=C1\C(=O)N(Cc2ccccc2)c2ccccc21	.	.	-17.8%
CC(C)NC(=O)N1CC[C@@]2(CCCN(S(C)(=O)=O)C2)C1	.	.	1.0%[11.4 µM]
O=C(Nc1ccc2c(c1)OCCO2)c1cccnc1	>57	>76.9	-20.1%
CN[C@]1(C)[C@H]2CC[C@@H](C2)C1(C)C	.	.	0.6%[25.5 µM]
O=c1c(-c2ccc(Cl)cc2)nc2cnc(N3CCOCC3)nc2n1C[C@H]1CCCO1	.	.	1.6%[11.4 µM]
Cn1c(C(=O)NCc2ccc3c(c2)OCO3)cc2sccc21	>57	>76.9	-1.3%
O=C1CCCC=C1[C@@H](O)COCc1ccccc1	.	.	0.5%[11.4 µM]
O=C(Oc1ccccc1)N1CCC2(CCCN(c3ccccn3)C2)CC1	.	.	-0.5%[11.4 µM]
COc1ccc(C(=O)N2CCC3(CCN(Cc4ccc(C#N)cc4)CC3)CC2)cc1	.	.	0.7%[11.4 µM]
CCOC(=O)c1c(C)n(C)c2ccc(O)c(CN(C)C)c12	>57	.	-2.4%
FC(F)(F)c1cccc(OCCOCCn2cncn2)c1	>57	>76.9	-0.3%
SMILES	PK Bst	GBA activity	Luciferase inh
C=CCN1CCN(c2nc3ccccc3nc2C#N)CC1	.	.	-0.3%
O=C(Nc1ccccc1)N1CCn2c1nc1ccccc12	9.69*	>76.9	-9.0%
CCOC(=O)c1c(C)n(C)c2ccc(O)c(S(=O)(=O)c3ccccc3)c12	10.3*	.	-1.7%[25.5 µM]
CCOc1ccccc1C(=O)Nc1ccc2nc(N3CCN(c4ncccn4)CC3)cc(C)c2c1	>57	>76.9	-0.2%
Cc1ccc(Cn2nnc3c(=O)[nH]c(C4CCN(S(=O)(=O)c5ccc(C)cc5)CC4)nc32)cc1	>57	13.9*	2.2%
Cc1cc(NC(=O)c2sc(Nc3cccc(C(F)(F)F)c3)nc2N)no1	.	11.8*	-1.7%
CCc1nc(SCC(=O)N2CCCC2)c2ccccc2n1	>57	>76.9	-1.5%
COc1ccc(C)cc1NC(=O)CCC(=O)Nc1ccc2nc(N3CCN(C)CC3)cc(C)c2c1	>57	9.5*	-6.2%
N#Cc1nc(-c2ccc(OCc3ccccc3)cc2)oc1N1CCOCC1	1.96*	>76.9	5.6%
C=CC[C@@H]1C=C[C@H](O/N=C(\C)CCN2CCc3nc(CC)c(CC)cc3C2)[C@H](CO)O1	.	.	-2.0%[11.4 µM]
O=C(c1ccco1)N1CCC[C@@]2(CCN(c3ncccn3)C2)C1	.	.	1.6%[11.4 µM]
C=C[C@@]1(C)CC(=O)[C@@]2(O)[C@@]3(C)[C@@H](O)CCC(C)(C)[C@@H]3[C@H](O)[C@H](OC(C)=O)[C@@]2(C)O1	.	.	-0.3%
Cc1ccccc1-c1coc2cc(O)ccc2c1=O	>57	>76.9	1.5%
CCC(=O)Nc1cccc(NC(=O)c2ccc3c(c2)OCCO3)c1	.	>76.9	15.8µM*
Clc1ccc(-n2ncc3c(NCCCn4ccnc4)ncnc32)cc1	?	.	-7.4%[25.5 µM]
COc1ccc(OC)c2[nH]c(=O)c(CCNC(=O)c3ccc(S(=O)(=O)N(C)C)cc3)cc12	>57	>76.9	-0.9%
CCOc1ccc2nc(-c3ccc(OC)c(OC)c3)cc(C(=O)O)c2c1	.	>76.9	-3.3%
COc1ccc(CNC(=O)CCc2nc(-c3ccccc3F)no2)c(OC)c1	>57	>76.9	1.8%
CSc1nc2[nH]c3c(c2c2ncnn12)CCCC3	0.423*	.	-3.6%[25.5 µM]
O=C(O)/C=C/c1ccc(O)c(O)c1	>11.4	.	-2.4%[25.5 µM]
CN(C)c1ccc(-c2nc(NCc3cccnc3)c3ccccc3n2)cc1	.	.	-14.6%[2.29 µM]
CN(C)/C=C1\C(=O)c2ccc(N(C)C)nc2CC1c1ccccc1 (stereo not given)	>57	>76.9	0.4%
CCc1c(O)c2c(c(O)c1C(C)=O)C(=O)c1c(cc(O)c(C(=O)O)c1C(=O)O)C2=O	.	.	-14.2%[11.4 µM]
OCc1cc([C@@H](O)CNCCCCCCOCCCCc2ccccc2)ccc1O	.	.	15.8µM*!
N#Cc1nc(-c2ccc(OCc3ccccc3)cc2)oc1NCc1ccco1	.	>76.9	-4.1%
NC(=O)C1CCN(c2oc(-c3ccccc3F)nc2S(=O)(=O)c2ccc(Cl)cc2)CC1	11.2*	>76.9	-0.6%
Cc1cccc(Nc2nc(N)nc(CN3CCN(C)CC3)n2)c1	>57	>76.9	4.1%
